Bioassay records: PubChem, several laboratories
DAGLB inhibitor: DAGLB lipase inhibitors, primary screen, biochemical, fluorescence, HTS; HEK293T DAGLB membrane lysate, EnzChek fluorogenic substrate; inhibition, % at 5.17 µM; 340,000 tested, 0.059% active; in the data active = inhibition above about 34%;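 also: 0% = enzyme with vehicle and 100% = wells lacking enzyme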
Neddyl block: inhibitors of cullin neddylation, primary screen, biochemical, TR-FRET, uHTS, NAE and Ubc12. NEDD8-conjugating enzyme Ubc12 (Homo sapiens) + NEDD8-activating enzyme E1 regulatory …. 360,000 tested, 0.58% active. inhibition, % at 25 µM; in the data active = inhibition above about 36%
Target sequence (P61081 whole entry, looked up): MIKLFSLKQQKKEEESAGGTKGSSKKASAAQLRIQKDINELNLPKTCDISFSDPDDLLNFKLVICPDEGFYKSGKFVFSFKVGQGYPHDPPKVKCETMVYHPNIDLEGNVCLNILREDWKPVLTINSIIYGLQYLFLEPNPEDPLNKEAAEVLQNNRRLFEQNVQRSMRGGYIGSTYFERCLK
Target sequence (Q13564 whole entry, looked up): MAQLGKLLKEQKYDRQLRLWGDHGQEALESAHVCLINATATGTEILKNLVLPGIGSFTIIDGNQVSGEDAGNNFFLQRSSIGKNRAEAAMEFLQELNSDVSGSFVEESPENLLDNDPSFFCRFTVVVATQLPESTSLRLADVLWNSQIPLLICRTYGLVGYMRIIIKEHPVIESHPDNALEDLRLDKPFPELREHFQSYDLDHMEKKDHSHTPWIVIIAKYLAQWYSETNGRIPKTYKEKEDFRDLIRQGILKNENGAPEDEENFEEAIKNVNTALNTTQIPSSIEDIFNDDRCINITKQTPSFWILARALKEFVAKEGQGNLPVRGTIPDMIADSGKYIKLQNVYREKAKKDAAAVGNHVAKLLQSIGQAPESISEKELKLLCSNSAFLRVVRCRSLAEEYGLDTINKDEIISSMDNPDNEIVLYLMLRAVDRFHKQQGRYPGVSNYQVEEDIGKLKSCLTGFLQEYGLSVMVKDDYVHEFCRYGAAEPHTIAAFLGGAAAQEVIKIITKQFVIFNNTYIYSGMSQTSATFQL
HGIII-sPLA2 inh: human group III sPLA2 inhibitors, primary screen, biochemical, QFRET, BODIPY PC-A2 liposome substrate | Group 3 secretory phospholipase A2 (Homo sapiens), Q9NZ20 | QFRET BODIPY PC-A2 liposome hydrolysis, fluorescence | inhibition, % at 12.2 µM | 370,000 tested, 0.56% active | AID 743126, 2013;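 active = inhibition above mean plus 3 SD of compounds lying within the high and low control bounds, cut at about 19% in these data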;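 also: 0% = median of test compound wells and 100% = no enzyme DMSO wells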
ARNT TACC3 PPI: disruptors of ARNT/TACC3 protein interaction, primary screen, biochemical, AlphaScreen, single concentration; Transforming acidic coiled-coil-containing protein 3 (Homo sapiens), Q9Y6A5; AlphaScreen His-ARNT PAS-B/GST-TACC3 binding, luminescence; TACC3 fragment carries E629A point mutation; inhibition, % at 9.99 µM; 390,000 tested, 0.66% active; AID 623870, 2012;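 active = mean inhibition of replicates at least 50% and at least half of replicates each reaching 50%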;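 also: 0% = complete ARNT plus TACC3 wells and 100% = ARNT alone without TACC3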
NadD inh: inhibitors of S. aureus NadD, primary screen, biochemical, colorimetric, uHTS. 360,000 tested, 0.78% active. inhibition, % at 20 µM. purified NadD enzyme, colorimetric absorbance read-out; in the data active = inhibition above about 26%
hGIII sPLA2 conf: human group III sPLA2 inhibitors, confirmation, biochemical, QFRET, triplicate; shares compounds with HGIII-sPLA2 inh; recombinant hGIII-sPLA2, BODIPY PC-A2 QFRET fluorescence; inhibition, % at 12.2 µM; 2,000 tested, 34% active;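 active = mean inhibition across triplicates above the hit cutoff set in the earlier primary screen, cut at about 19% in these data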;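 also: 0% = enzyme with DMSO and 100% = DMSO wells lacking enzyme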
BODIPY interf: 535nm fluorescence optical interference, confirmation, artefact control for HGIII-sPLA2 inhibitor project, biochemical, QFRET | shares compounds with HGIII-sPLA2 inh | BODIPY FL product fluorescence interference | inhibition, % at 12.2 µM | 2,000 tested, 8.5% active | AID 743282, 2014;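 active = average inhibition above the solvent-only control mean plus 3 SD, cut at about 6% in these data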;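 also: 0% = DMSO with substrate plus product and 100% = DMSO with substrate alone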
Active calls of the source: *; / = no result given; ! = not confirmed by another sample. Sampled rows, rich in hits. Any-hit rate of the full collection: about 2%.

SMILES | DAGLB inhibitor | Neddyl block | HGIII-sPLA2 inh | ARNT TACC3 PPI | NadD inh | hGIII sPLA2 conf | BODIPY interf
O=C(NN=C1CCCCCC1)c1cccnc1 | -1 | 8 | 1 | 14 | 0 | / | /
CCN1C(=O)/C(=C\C=C2/C=CC=CN2CC)SC1=S | 9 | -134 | 25* | 26 | 8 | 27* | -2
CSc1nnc(-c2cc(C)on2)n1-c1ccccc1 | 0 | 7 | 20* | -1 | 5 | -3 | -3
CC(NC(=S)NC1CCCCC1)C(c1cccs1)N1CCOCC1 (configuration not stated) | -1 | -4 | 24* | -1 | -3 | 19 | -3
CCNC1CCS(=O)(=O)C1 (configuration not stated) | -1 | 8 | 22* | -4 | 0 | 2 | -3
CCC(=O)N(C)C[C@@H]1Oc2cc(-c3cccc(F)c3)ccc2S(=O)(=O)N([C@@H](C)CO)C[C@H]1C | / | / | / | 1 | / | / | /
Cc1[nH]c(N=Nc2ccccc2)nc1N=Nc1ccccc1 | 20 | -82 | 25* | 16 | 10 | 17 | 9.0*
Cc1cc(Br)ccc1NC(=O)CNC(=O)CN(C)Cc1nc2ccccc2c(=O)[nH]1 | -1 | -8 | 25* | 2 | 2 | 16 | -16
Cc1cc(=O)[nH]c(N/N=C/c2ccc(Cl)cc2Cl)n1 | -1 | 16 | 4 | -4 | -2 | / | /
Oc1ccc(CCc2ccccc2)c2cccnc12 | / | / | 26* | / | / | 21* | -3
COCC(=O)Nc1ccc2c(c1)C(=O)N(C)C[C@@H](OC)[C@H](C)CN(C(=O)CC1CC1)[C@@H](C)CO2 | / | / | / | 2 | / | / | /
O=C(CSc1ccccn1)N/N=C/c1ccccc1[N+](=O)[O-] | 0 | -20 | -2 | -4 | -3 | / | /
COc1ccc(-c2csc(Nc3ccccc3)[n+]2Cc2ccccc2)cc1 | -4 | -1 | 2 | 0 | 12 | / | /
COc1ccc(OC)c(NC(=O)COC(=O)CCCN=C2NS(=O)(=O)c3ccccc32)c1 | 0 | 5 | 20* | 0 | -4 | 6 | -13
CCCC(=O)Nc1ccc2c(c1)OC[C@@H](C)N(C(=O)c1ccncc1)C[C@@H](C)[C@H](OC)CN(C)C2=O | / | / | / | -9 | / | / | /
COc1ccc(NC2CCCN(Cc3cccc4cnccc34)C2)cc1 (configuration not stated) | -8 | -18 | 20* | -29 | 2 | 7 | -9
Cc1cccc2sc(=S)[nH]c12 | / | -10 | 24* | / | 14 | 20* | -4
Cc1ccc(NC(=S)NNC(=O)CSc2nnc(-c3ccc(C)cc3)n2C2CCCCC2)cc1 | / | / | 24* | / | / | 18 | -10
C[C@@H]1CN([C@@H](C)CO)C(=O)c2cc(NC(=O)Cc3ccccc3)ccc2O[C@@H](C)CCCCO[C@H]1CN(C)CC1CCCCC1 | / | / | / | -13 | / | / | /
CCOC(=O)c1cc2c(=O)n3ccccc3nc2n(Cc2ccco2)c1=NC(=O)c1ccccc1OC | -3 | / | 3 | 32 | 28 | / | /
CC(C)NC(=O)N(C)C[C@H]1Oc2cc(C#C[C@H](C)O)ccc2S(=O)(=O)N([C@@H](C)CO)C[C@@H]1C | / | / | / | -2 | / | / | /
CC(C)CCC(CCNCc1ccccn1)c1ccc2c(c1)OCO2 (configuration not stated) | -2 | 5 | 23* | 8 | -1 | -25 | -26
NC(=O)NC(=O)CC1S/C(=N/N=C/c2ccccc2)NC1=O (configuration not stated) | 2 | -6 | 5 | 20 | 1 | / | /
Cc1ccccc1NC(=O)c1c(C)[nH]c(=S)c(C#N)c1-c1ccco1 | 7 | -160 | 20* | 5 | 9 | 20* | 2
